Inconclusive results are not listed. Calls of active or inactive are those of the source. Unless noted, the call rests on the fitted dose curve; in most records, active means well fitted curve in the direction sought with a large enough effect in the repeat runs; inconclusive means weak or mixed curves; inactive means no such curve, though single readings can be large; an effect the other way counts as inactive or inconclusive.
Experiments:
[1] = qHTS assay for small molecules that induce genotoxicity in human embryonic kidney cells expressing luciferase-tagged ATAD5 (AID 651632); further: nearly all actives have a fitted effect of over 15% in size
How it was run: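 Quantitative HTS in HEK293T expressing luciferase-tagged ATAD5, whose levels rise upon DNA damage. Exposure ran 16 hr at 37C and 5% CO2, with luminescence read 30 min after Amplite addition at room temperature.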

[2] = qHTS assay for small molecule agonists of the p53 signaling pathway - cell viability (AID 651633; calls by dose curve;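 further: p53RE-bla HCT reporter cells with a stable beta-lactamase p53 reporter; series mostly up to about 83 µM; nearly all actives have a fitted effect of over 30% in size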)
How it was run: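 p53RE-bla cells, seeded at 4,000 per well and rested 5 h at 37 C/5% CO2, received compounds in DMSO for 16 h at 37 C. CellTiter-Glo was then added, and luminescence was read after 30 min at room temperature to gauge cytotoxicity.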

[3] = qHTS assay for small molecules that induce genotoxicity in human embryonic kidney cells expressing luciferase-tagged ATAD5 - cell viability (AID 651634; calls by dose curve; further: nearly all actives have a fitted effect of over 25% in size)
How it was run: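 After 15.5 hr incubation with compound at 37C, 5% CO2, HEK293T ATAD5-luciferase cells received CellTiter-Fluor reagent; fluorescence intensity was quantified following 30 min at 37C.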

[4] = qHTS assay for small molecule disruptors of the mitochondrial membrane potential - cell viability (AID 720634; calls by dose curve;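 further: human HepG2 liver cancer cells; series mostly up to about 83 µM; nearly all actives have a fitted effect of over 20% in size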)
How it was run: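 ATP-based luminescent viability readout (CellTiter-Glo, 30 min, room temperature) in HepG2 cells multiplexed with the m-MPI membrane potential dye; compound exposure lasted 1 hr at 37 C.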

[5] = qHTS assay to test for compound auto fluorescence at 590 nm (red) in HepG2 cells (AID 720674)
How it was run: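 Compound auto-fluorescence is scored relative to Rose Bengal sodium, measured at 540/590 nm in live HepG2 cultures after 1 hr compound contact (37 C, 5% CO2).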

[6] = qHTS assay to test for compound auto fluorescence at 535 nm (green) in HepG2 cells (AID 720675)
[7] = qHTS assay to test for compound auto fluorescence at 460 nm (blue) in HEK293 cells (AID 720678)
How it was run: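 Measured: blue fluorescence (Ex 405/Em 460 nm) of compound-treated HEK293 cells, incubated overnight at 37C with 5% CO2 and scaled to triamterene equivalents.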

[8] = qHTS assay to test for compound auto fluorescence at 590 nm (red) in HEK293 cells (AID 720679)
How it was run: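 Using HEK293 cells at 2,000 per well, the screen added 23 nL of each compound after cell attachment and incubated overnight (37C, 5% CO2). The plate reader then captured red-label fluorescence, Ex/Em 540/590nm.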

[9] = qHTS assay for small molecule disruptors of the mitochondrial membrane potential (AID 720635)
How it was run: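 HepG2 cells (2,000/well) attached overnight at 37C, then took compound for 1 hr at 37C, 5% CO2. Mito-MPS dye was added for 30 min; fluorescence was read at 490/535 nm (monomers) and 540/590 nm (aggregates).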

Measured: Potency

O=C(CCN1CCN(CCO)CC1)N1c2ccccc2Sc2ccc(C(F)(F)F)cc21
not listed: [9]
inactive: all other assays above

CCCCCCCCCCl
not listed: [2] | [5]
inactive: all other assays above

O=C(OCC(COC(=O)c1cccnc1)(COC(=O)c1cccnc1)COC(=O)c1cccnc1)c1cccnc1
not listed: [2]
inactive: all other assays above

COc1ccc(OC)c(Cl)c1
not listed: [9]
inactive: all other assays above

O=C1c2cccc3c2[C@H](CCC3)CN1[C@@H]1CN2CCC1CC2
not listed: [3] | [5]
inactive: all other assays above

O=Cc1ccc(Cl)c(Cl)c1
not listed: [9]
inactive: all other assays above

O=S(=O)(O)c1ccc2cc(O)c(S(=O)(=O)O)cc2c1
inactive: [1] | [2] | [3] | [4] | [6]

COc1cc2c(cc1OC)[C@@H]1CC(=O)[C@@H](CC(C)C)CN1CC2
not listed: [2] | [9]
inactive: all other assays above

BrCc1cccc(Oc2ccccc2)c1
not listed: [9]
inactive: all other assays above

CCCOC(OCCC)OCCC
not listed: [2] | [9]
inactive: all other assays above

N[C@@H](CCC(=O)N[C@@H](CS)C(=O)NCC(=O)O)C(=O)O
not listed: [1]
inactive: all other assays above

CC(=O)Nc1ccc(S(=O)(=O)Cl)cc1
not listed: [1] | [9]
inactive: all other assays above

CN(C)c1ccc(C=O)cc1
not listed: [9]
inactive: all other assays above

C[C@H](CCC(=O)O)[C@H]1CC[C@H]2[C@@H]3C(=O)C[C@@H]4CC(=O)CC[C@]4(C)[C@H]3CC(=O)[C@]12C
not listed: [5] | [8] | [9]
inactive: all other assays above

Nc1cccc(O)c1
not listed: [3] | [4] | [9]
inactive: all other assays above

O=C(O)CCSSCCC(=O)O
not listed: [9]
inactive: all other assays above

CC(C)C(=O)OCCc1ccccc1
not listed: [5] | [8] | [9]
inactive: all other assays above

CC(C)(C)c1cc(CCC(=O)NN)cc(C(C)(C)C)c1O
not listed: [9]
inactive: all other assays above

C[C@@H](Oc1ccc(CNC(=O)c2cccnc2Oc2ccc3c(c2)OCO3)c(F)c1)C(=O)O
not listed: [9]
inactive: all other assays above

CC(C)N(c1ccccc1)C(C)C
not listed: [2] | [9]
inactive: all other assays above

O=C1c2ccccc2C(=O)c2cc(S(=O)(=O)O)ccc21
not listed: [9]
inactive: all other assays above

CC(=O)c1ccc2c(c1)Cc1ccccc1-2
not listed: [2] | [9]
inactive: all other assays above

CC(C)c1ccc2cc(C(C)C)ccc2c1
not listed: [2] | [9]
inactive: all other assays above

CC(C)CCCCOC(=O)c1ccccc1C(=O)OCCCCC(C)C
not listed: [4]
inactive: all other assays above
